# Test results: article PMC4336329 (PLoS ONE, 2015)
# Hit rate of the full screen: of about 310,000 compounds, about 14,000 (4.5%) showed an effect of 50% or more. Effects have a minus sign here. The full list was thinned out, with strong results kept by preference.
# Target: human ether-à-go-go-related gene (hERG) potassium channel (human, UniProt Q12809)
# Test: primary screen, population patch clamp on CHO cells stably expressing hERG; higher = less effect of the substance
# 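Note: peak tail current of the secondary pulse compared with the same well before compound.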
# Sequence of human ether-à-go-go-related gene (hERG) potassium channel (Q12809 whole entry, looked up): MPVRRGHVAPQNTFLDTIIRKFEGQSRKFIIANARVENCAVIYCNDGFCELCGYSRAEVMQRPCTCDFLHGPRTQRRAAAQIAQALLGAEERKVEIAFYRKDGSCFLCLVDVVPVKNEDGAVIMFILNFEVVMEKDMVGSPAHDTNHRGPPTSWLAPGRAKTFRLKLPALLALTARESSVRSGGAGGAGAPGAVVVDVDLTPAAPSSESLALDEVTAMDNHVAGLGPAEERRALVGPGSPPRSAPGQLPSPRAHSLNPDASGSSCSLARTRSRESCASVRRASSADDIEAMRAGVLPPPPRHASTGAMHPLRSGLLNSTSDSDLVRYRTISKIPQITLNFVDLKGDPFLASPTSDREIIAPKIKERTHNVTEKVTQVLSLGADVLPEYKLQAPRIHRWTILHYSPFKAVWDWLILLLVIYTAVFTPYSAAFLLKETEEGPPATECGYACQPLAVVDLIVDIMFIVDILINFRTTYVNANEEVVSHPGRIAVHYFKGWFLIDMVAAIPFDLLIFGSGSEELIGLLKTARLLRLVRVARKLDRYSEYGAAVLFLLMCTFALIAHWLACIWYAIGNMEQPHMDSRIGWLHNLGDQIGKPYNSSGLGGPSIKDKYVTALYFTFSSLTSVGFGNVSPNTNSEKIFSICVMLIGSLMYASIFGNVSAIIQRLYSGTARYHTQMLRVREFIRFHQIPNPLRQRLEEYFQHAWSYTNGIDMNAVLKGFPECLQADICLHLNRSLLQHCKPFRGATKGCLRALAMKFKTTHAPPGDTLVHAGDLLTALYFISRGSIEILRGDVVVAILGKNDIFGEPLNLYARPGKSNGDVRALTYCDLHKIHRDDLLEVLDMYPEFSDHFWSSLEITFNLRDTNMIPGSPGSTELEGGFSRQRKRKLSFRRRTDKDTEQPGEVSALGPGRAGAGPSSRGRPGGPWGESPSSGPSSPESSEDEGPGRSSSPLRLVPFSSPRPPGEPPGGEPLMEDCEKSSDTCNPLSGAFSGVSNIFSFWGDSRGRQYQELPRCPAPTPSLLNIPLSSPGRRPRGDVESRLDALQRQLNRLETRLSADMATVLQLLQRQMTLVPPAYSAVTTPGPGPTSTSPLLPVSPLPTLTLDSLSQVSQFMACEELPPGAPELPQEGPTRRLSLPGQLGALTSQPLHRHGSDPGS
row,SMILES,"hERG current change (%, negative = inhibition) at 10uM"
1,O=C(NCc1cccc(F)c1)C1CCN(S(=O)(=O)Cc2ccccc2)CC1,7.89%
2,CSc1nc(C(=O)N2CCc3c([nH]c4ccccc34)C2c2ccccn2)cs1 (centres unmarked),-4.85%
3,Cc1ccn2cc(CSc3ccccc3N)nc2c1,-29.1%
4,COc1ccc(CCNC(=O)C(=O)NCCCN2CCOCC2)cc1,7.99%
5,Cc1ccccc1CNC(=O)c1cc2ccccc2o1,3.09%
6,COc1ccc(/C=N/n2c(-c3n[nH]c4c3CCC4)n[nH]c2=S)c(OC)c1OC,20.7%
7,O=C(Cn1cnc2c(nnn2Cc2ccc(F)cc2)c1=O)NCc1ccc2c(c1)OCO2,-17.2%
8,CCn1c(=O)[nH]c(=O)c2c(N)c(C(=O)c3cc(F)ccc3F)sc21,-57.4%
9,CC1CCN(Cc2nc(-c3ccc(Cl)cc3)no2)CC1,8.57%
10,O=C(NCCc1cccc(Cl)c1)c1cccc([N+](=O)[O-])c1,-15.7%
11,Cn1c(SCc2cccc([N+](=O)[O-])c2)nc2c(c1=O)SCC2,-36.6%
12,COC(=O)c1cccnc1-n1c(=O)c2cccnc2n(Cc2ccc(Cl)cc2)c1=O,-26.6%
13,COc1ccc(/C=N/NC(=O)c2ccncc2)cc1OC,15.5%
14,C/C(=N/NC(=O)CNC(=O)c1ccccc1)c1ccc(C)cc1,-41.5%
15,O=C(NCCCn1ccnc1)/C(=C\c1cccs1)NC(=O)c1ccco1,-45.1%
16,CC(C)c1nc2sc3c(SCC(N)=O)ncnc3c2c2c1CCC2,11.9%
17,Oc1c(C(c2cccs2)N2CCN(c3ccccc3)CC2)ccc2cccnc12 (centres unmarked),7.17%
18,O=C(CS(=O)(=O)c1ccc(F)cc1)Nc1nnc(-c2cccs2)o1,13.3%
19,O=C(CCC(=O)NNC(=O)c1ccc([N+](=O)[O-])cc1)NCc1ccccc1,10.9%
20,O=C(C1=C[C@H](c2ccccc2)C[C@H](OCCCCO)O1)N1CCN(Cc2ccccc2)CC1,-38.9%
21,O=C(c1ccncc1)c1ccc(N2CCN(C3CC(=O)N(Cc4cccs4)C3=O)CC2)cc1 (centres unmarked),-79.3%
22,COc1ccc(OC)c(N(CC(=O)N2CCCCC2)S(=O)(=O)c2ccc(OC)c(OC)c2)c1,10.6%
23,O=C(O)c1ccc(Oc2ccc(C(F)(F)F)cn2)cc1,17.5%

row,SMILES,"hERG current change (%, negative = inhibition) at 10uM"
1,O=C(NCC1CCN(c2ccc(S(=O)(=O)N3CCOCC3)cc2)CC1)c1ccc(Cl)cc1,-57.2%
2,Cc1cc(N2CCN(C(=O)c3cccs3)CC2)c(F)cc1[N+](=O)[O-],-67%
3,COc1ccc(/C=N/NC(=O)c2ccc(NC(=O)C3CCCCC3)cc2)cc1O,24.3%
4,COc1ccc(/C=c2\sc3nc(-c4ccccc4OC)nn3c2=O)c(OC)c1,9.67%
5,CC(C)C(OC(=O)c1ccco1)C(=O)NCc1cccs1 (centres unmarked),-0.362%
6,O=C(c1ccc(Cl)cc1)C1CCCN(Cc2cccc3ncccc23)C1 (centres unmarked),-52.1%
7,NS(=O)(=O)c1ccc(OC(=O)CNC(=O)OCc2ccccc2)cc1,11%
8,CC(C)CN(C(=O)COC(=O)Cc1ccc(Cl)cc1)c1c(N)n(Cc2ccccc2)c(=O)[nH]c1=O,5.02%
9,Cc1ccc2c(c1)C1CN(C)CCC1N2C(=O)COc1ccc(S(=O)(=O)N2CCOCC2)cc1 (centres unmarked),-15.8%
10,CC(=O)c1cc(CN2CCN(Cc3ccccc3)C(CCO)C2)cs1 (centres unmarked),2.03%
11,COc1ccc(CN2CCNC(=O)C2CC(=O)NCC2CCOCC2)c(C)c1C (centres unmarked),-19.6%
12,Cc1cc(Br)ccc1NC(=O)CN1CCN(c2ccccn2)CC1,-71.5%
13,Cc1ccc(OS(=O)(=O)c2ccccc2)c(/C=N/N=C2\NC(=O)C(C)S2)c1 (centres unmarked),-0.524%
14,COc1cccc2cc(C(=O)NCCN3CCOCC3)c(=O)oc12,12.9%
15,Cc1cc(C)nc(/N=C2\NC(=O)CC(C(=O)O)N2c2ccc(Cl)cc2)n1 (centres unmarked),14.9%
16,CCOc1ccc(N(CC(=O)Nc2ccc(OC)cc2)S(C)(=O)=O)cc1,3.39%
17,Br.CCCn1c(=N)n(CC(=O)c2ccc(Cl)c(Cl)c2)c2ccccc21,-51.5%
18,Cc1cc(OCC(=O)NCCc2c[nH]c3ccccc23)c2c(C)c(C)c(=O)oc2c1,3.37%
19,Br.CCn1c(=N)n(CC(=O)c2ccc(Cl)c(Cl)c2)c2ccccc21,-51.4%
20,CCN(c1ccccc1)S(=O)(=O)c1cccc(C(=O)NCC(c2cccs2)N(C)C)c1 (centres unmarked),-48.6%
21,Fc1ccc(Cn2nnnc2C(c2cccs2)N2CCCCCC2)cc1 (centres unmarked),-11.2%
22,CCOc1ccccc1CN1CCN(Cc2cccc3nonc23)CC1CCO (centres unmarked),-73.3%
23,CCc1nc2c(n1O)CCc1nonc1-2,4.58%

row,SMILES,"hERG current change (%, negative = inhibition) at 10uM"
1,CNCCc1c[nH]c2ccccc12,6.05%
2,CN1C[C@@H]2C(c3ccc(Cl)nc3)C3(c4ccccc4)CC2(C3)[C@H]1c1ccccc1 (some centres unmarked),-43.1%
3,CCCCCCNc1cc2n(c(=O)n1)CCc1cc(OC)c(OC)cc1-2,-46.7%
4,CCOc1ccc(C(c2nnnn2C(C)(C)C)N2CCN(C(=O)c3ccco3)CC2)cc1 (centres unmarked),-69.3%
5,CC(=O)c1ccc(NC(=O)C2CCCN2S(=O)(=O)c2ccc(F)cc2)cc1 (centres unmarked),-16.6%
6,Cc1cc(C(=O)N/N=C/c2ccc(-c3cccc(Br)c3)o2)n[nH]1,12.4%
7,Cn1c(SCc2nc(-c3ccc(Cl)cc3)no2)nnc1-c1ccco1,-53.2%
8,CC1(C)CC(=O)C(Sc2ccccc2)=C(O)C1,15.8%
9,COc1ccc(C(=O)NCc2ccc(N3CCN(C)CC3)cc2)cc1,5.1%
10,CC(C)(Oc1ccc(CCNC(=O)c2ccc(-c3ccccc3)o2)cc1)C(=O)O,14%
11,O=C(NCCc1ccccc1)C1CCN(S(=O)(=O)N2CCC3(CC2)OCCO3)CC1,-0.566%
12,CC(C)c1ccc(OCCCN2CCCC2)cc1,-67.1%
13,CSCCC(NC(=O)c1ccco1)C(=O)N1CC=C(c2ccccc2)CC1 (centres unmarked),-48%
14,O=c1c(C(c2ccc(Cl)cc2)c2c(O)nc3n(c2=O)CCCS3)c(O)nc2n1CCCS2,21.3%
15,Cc1ccc(C(=O)Nc2ccccc2C(=O)NCc2ccccc2)cc1,5.63%
16,Cl.O=[N+]([O-])c1ccc(CN2CCN(c3ccc4ccccc4n3)CC2)cc1,-12.1%
17,CCS(=O)(=O)N1CCN(Cc2nc3ccccc3c(=O)[nH]2)CC1,-12.9%
18,COc1cc2c3c(c1OC)C1(C=CC(=NO)C=C1)CC3N(C(C)=O)CC2 (centres unmarked),13.8%
19,Cc1ccccc1-c1nc(CS(=O)CC(=O)NCCN2CCN(Cc3ccccc3)CC2)c(C)o1 (centres unmarked),-58.7%
20,COc1ccc(NC(=O)Cn2c(=O)cnc3ccccc32)cc1S(=O)(=O)N1CCCCC1,-10.9%
21,O=C(Cc1ccc([N+](=O)[O-])cc1)OCc1ccc([N+](=O)[O-])cc1,19.2%
22,COCC(=O)Nc1nc2n(n1)C(c1ccc(Cl)cc1)CC(c1ccc(OC)cc1)N2 (centres unmarked),-73.8%
23,COc1cccc(NC(=O)CN(C)C(=O)c2ccc3ccccc3c2)c1,1.99%

row,SMILES,"hERG current change (%, negative = inhibition) at 10uM"
1,COc1ccccc1C(=O)N1CCN(Cc2c[nH]c3ccccc23)CC1.O=C(O)C(=O)O,-19.7%
2,CC(OC(=O)c1ccc2c(c1)C(=O)N(Cc1ccncc1)C2=O)C(=O)Nc1cccc(Cl)c1Cl (centres unmarked),-11.1%
3,CN(C)CCNC(=O)/C(=C/c1ccc(-c2cccc([N+](=O)[O-])c2)o1)NC(=O)c1ccccc1,-75.4%
4,Cc1cccc(C)c1NC(=O)CN(C)C(=O)c1cc(S(=O)(=O)N2CCOCC2)ccc1N1CCCC1,-3.99%
5,COc1ccc(Cl)cc1NC(=O)NCC1CCN(Cc2ccccc2F)CC1,-37.7%
6,CN(Cc1cnccn1)Cc1nc(Cc2ccccc2F)no1,-0.154%
7,Cc1ccc(C)c(-n2cc(CNCCCn3cccn3)c(-c3ccccc3)n2)c1,-64.9%
8,COc1ccc(CCN(C)CC(O)COc2ccc(C(C)=O)cc2OC)cc1OC (centres unmarked),-21.6%
9,COc1cc(CNCc2cccs2)ccc1OCc1ccccc1.Cl,-31.8%
10,N#Cc1c(NC(=O)COC(=O)c2ccc(S(=O)(=O)N3CCCC3)cc2)sc2c1CCCCC2,6.38%
11,O=Cc1ccccc1-c1cn(CN2C(=O)c3ccccc3C2=O)nn1,3.42%
12,Nc1c(S(=O)(=O)c2ccccc2)c2nc3ccccc3nc2n1CCN1CCOCC1,-38.2%
13,C/C(=N\OC(=O)Nc1ccccc1)c1ccc(C)cc1,-15.9%
14,C/C=C/c1cc(CN2CCN(c3ccc(OC)cc3)CC2)c(O)c(OC)c1,-68.7%
15,O=S(=O)(c1cccc(F)c1)N1CCCN(c2ccc(C(F)(F)F)cn2)CC1,-27.3%
16,Cc1ccc(C(=O)NCCNC(=O)CN2CCCC2)cc1,5.16%
17,CCOC(=O)c1cc(CC)sc1NC(=O)CN1CCN(C(=O)c2ccco2)CC1,-67.2%
18,CCn1ncc([C@@H]2C[C@H]3CN(Cc4cccc(Cl)c4)C(=O)[C@]34CCCN24)c1C,-33%
19,O=C1C(=O)N(CC2CCCO2)C(c2ccco2)/C1=C(/O)c1ccc(F)cc1 (centres unmarked),-13.4%
20,O=C(CCCc1ccccc1)Nc1ccnn1C1CCN(Cc2ccc(Cl)cc2)CC1,-74.8%
